Results on 90 molecules are retold here after PubChem BioAssay AID2025 (NMMLSC, 2009).

The whole screen tested about 330,000 compounds, of which about 980 (0.3%) were called active.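 Rule for the calls: active = percent response vs DMSO below 50%; inconclusive = fewer than 70 events counted for the yeast strain; inactive = the rest.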 Shown is part of a subset that was picked to be rich in actives.

The nature of this experiment: compounds altering RPL19A-GFP fluorescence, TOR branch – cell-based, S. cerevisiae, multiplex flow cytometry, MLPCN, primary screen (AID 2025).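 Note: median channel GFP fluorescence of the barcoded RPL19A-GFP strain; ratio of sample median GFP to plate DMSO average so 100% = DMSO; lower means less RPL19A-GFP as with rapamycin TOR inhibition.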 To be noted: S. cerevisiae RPL19A-GFP strain, 3 h, at 10 µM, active compounds read low. In general terms: A flow cytometer gives signals particle by particle.
In the case of `CCCNC(=O)C(=O)Nc1cc2c3c(c1)CCC(=O)N3CCC2`, the percent response vs DMSO is 100% (inactive).

As to `O=C(COc1cc2oc(=O)c3c(c2cc1Cl)CCC3)NCCCN1CCOCC1`, the percent response vs DMSO was 112% (inactive).

Consider `Cc1cc(=O)oc2c(C)c(OCC(=O)NCCN3CCOCC3)ccc12`, for which the percent response vs DMSO is 97.4% (inactive).

Turning to `CCOC(=O)CNC(=O)/C=C/c1c(Cl)cccc1Cl`, the percent response vs DMSO was 94.2% (inactive).

For the molecule `Cc1nn(Cc2ccccc2)c(C)c1NS(=O)(=O)c1ccccc1`, the percent response vs DMSO is 125% (inactive).

Turning to `Cc1cc(C)cc(N(CC(=O)NC2CCCC2)C(=O)CCC(=O)Nc2cc(C)on2)c1`, the percent response vs DMSO is 46.1% [may fluoresce violet] (active).

Consider `COc1ccc(CSc2nnnn2-c2ccc(C(=O)O)cc2)cc1`, for which the percent response vs DMSO is 99.4% (inactive).

`CCCCNC(=O)CCNC(=O)c1ccc(C(C)(C)C)cc1`: the percent response vs DMSO is 47.4% [may fluoresce violet] (active).

`Cc1c(C(=O)Nc2cccc(-c3nnc4n3CCCCC4)c2)oc2ccccc12`: the percent response vs DMSO is 111% (inactive).

As to `Cc1cccc(NC(=S)NCc2ccc3[nH]c4c(c3c2)CCCC4)c1`, the percent response vs DMSO was 105% (inactive).

Take `Cn1ccsc1=NC(=O)c1cc(S(=O)(=O)N2CCOCC2)ccc1Cl`: the percent response vs DMSO was 101% (inactive).

Regarding `O=C(CCNC(=O)c1ccc(Br)cc1)NCCCc1ccccc1`, the percent response vs DMSO is 101% (inactive).

`COc1ccccc1-n1nnnc1S(=O)(=O)Cc1ccc(Cl)cc1`: the percent response vs DMSO is 102% (inactive).

Take `CCC(=O)Nc1ccc(C(=O)N2CCN(C(=O)c3ccco3)CC2)cc1`: the percent response vs DMSO is 94.2% (inactive).

On to `Nn1c(SCC(=O)Nc2nccs2)nncc1=O`, for which the percent response vs DMSO was 95.5% (inactive).

Take `NC(=O)c1nsc(C(=O)N(CCCN2CCOCC2)C(C(=O)NC2CCCCC2)c2ccc(Cl)cc2)c1N` (stereo not given): the percent response vs DMSO is 38% [may fluoresce violet] (active).

`Cc1oc(-c2ccccc2F)nc1CS(=O)CC(=O)NCCN1CCCCC1C` (stereo not given): the percent response vs DMSO was 100% (inactive).

For `CCCCc1c(O)nc2n(c1=O)CCS2`, the percent response vs DMSO is 93.4% (inactive).

Take `O=C1CC(=O)Nc2cc(S(=O)(=O)N3CCN(c4cccc(C(F)(F)F)c4)CC3)ccc2N1`: the percent response vs DMSO is 97.6% (inactive).

Take `O=C(Cn1ncc2c3ccccc3n(Cc3ccccc3)c2c1=O)NCc1ccccn1`: the percent response vs DMSO was 93.6% (inactive).

Take `COc1cc(C(C(=O)NC2CCCC2)N(C(=O)c2ccco2)c2ccccc2C(C)=O)cc(OC)c1OC` (stereo not given): the percent response vs DMSO was 108% (inactive).

Take `CCc1ccc(-c2cc(C)no2)cc1S(=O)(=O)NCCc1ccc(S(N)(=O)=O)cc1`: the percent response vs DMSO is 33.8% [may fluoresce violet] (active).

For the molecule `CNC[C@H](CC1CCCCC1)NC[C@H](NCCC1CCCC1)[C@H](C)O`, the percent response vs DMSO is 93.9% (inactive).

Regarding `CCC(=O)N1c2ccc(S(=O)(=O)CCC(=O)N3CCN(c4ccccc4)CC3)cc2CC1C` (stereo not given), the percent response vs DMSO was 105% (inactive).

As to `COc1ccccc1CN1CCCC(N2CCN(c3ccc(F)cc3)CC2)C1` (stereo not given), the percent response vs DMSO was 30.8% [may fluoresce violet] (active).

Turning to `CCN(CC(=O)NC(=O)NCc1ccccc1)Cc1nc2ccccc2c(=O)[nH]1`, the percent response vs DMSO was 102% (inactive).

For the molecule `COCC(C)OC(=O)c1c(N)n(CCCN2CCOCC2)c2nc3ccccc3nc12` (stereo not given), the percent response vs DMSO was 27% [may fluoresce violet] (active).

Take `COc1cc(CNc2ncn[nH]2)ccc1OCc1ccccc1C`: the percent response vs DMSO is 103% (inactive).

Consider `COc1cccc(N=c2oc3c(C)ncc(CO)c3cc2C(N)=O)c1`, for which the percent response vs DMSO is 95% (inactive).

As to `C=CCOC(=O)C1=C(C)OC(N)=C(C#N)C1c1ccc(F)cc1` (stereo not given), the percent response vs DMSO was 91.2% (inactive).

`COc1ccccc1OCCNc1cc(N2CCOCC2)ccc1[N+](=O)[O-]`: the percent response vs DMSO is 99.1% (inactive).

Consider `CCC(Oc1ccccc1)C(=O)NCc1cccnc1` (stereo not given), for which the percent response vs DMSO was 100% (inactive).

With `COCCN(C(=O)CSCc1ccc(C)cc1)c1c(N)n(CC(C)C)c(=O)[nH]c1=O`, the percent response vs DMSO was 93.3% (inactive).

Consider `COc1ccc(CN2CC(C(=O)NCCc3ccc(Cl)cc3)CC2=O)cc1` (stereo not given), for which the percent response vs DMSO is 32.5% [may fluoresce violet] (active).

Consider `CC(=O)Nc1ccc(NC(=O)CC2CCCC2)cc1`, for which the percent response vs DMSO is 42.2% [may fluoresce violet] (active).

With `CCOc1cc(N2CCOCC2)c(OCC)cc1NC(=O)COc1cccc(Cl)c1`, the percent response vs DMSO was 101% (inactive).

For `Cc1c(C(C)(C)O)[nH]c2ccc(C#N)cc12`, the percent response vs DMSO is 91.7% (inactive).

Turning to `C=C1CCN([C@@H](Cc2ccccc2)C(=O)N2CCOCC2)S(=O)(=O)c2ccccc21`, the percent response vs DMSO is 102% (inactive).

For the molecule `COc1ccc(C2=Nn3c(nnc3-c3ccccc3OC)SC2)cc1OC1CCCC1`, the percent response vs DMSO was 92.8% (inactive).

Take `C=CCc1cccc(/C=N/NC(=O)COc2ccc(-n3cnnn3)cc2)c1O`: the percent response vs DMSO was 105% (inactive).

Consider `O=C(c1cccc(Cl)c1)N1CCN(Cc2ccccc2)CC1`, for which the percent response vs DMSO was 103% (inactive).

With `Cc1cc2c(cc1C)N(Cc1ccccc1)C1=NCCCN12`, the percent response vs DMSO is 101% (inactive).

Consider `CSc1nc2nc3c(c(=O)n2[nH]1)CCC3`, for which the percent response vs DMSO was 89.8% (inactive).

With `O=C(CN1CCCC1)N1CCN(c2ccccc2)CC1`, the percent response vs DMSO was 90.5% (inactive).

For the molecule `O=C(CSc1ncccn1)NCCc1ccccc1`, the percent response vs DMSO is 99.8% (inactive).

Take `Cc1ccc(C(=O)Nc2c(C#N)c(C)c(C)n2Cc2ccccc2)cc1`: the percent response vs DMSO is 43.3% [may fluoresce violet] (active).

Take `Cn1c(=O)oc2cc(S(=O)(=O)NCCC(=O)NCc3ccccc3Cl)ccc21`: the percent response vs DMSO is 106% (inactive).

Consider `COc1ccc(C(=O)NC2CC2)cc1OC1CCN(Cc2ccc(SC)cc2)CC1`, for which the percent response vs DMSO was 101% (inactive).

`O=c1c2c(nc3cc(-c4cccc(Cl)c4)[nH]n13)CCCC2`: the percent response vs DMSO was 99.2% (inactive).

On to `CCCc1noc2c1/C(=N\O)CCC2`, for which the percent response vs DMSO was 98.8% (inactive).

`Cc1ccccc1-c1cc(C(=O)NCC2CC2)n(CC2CC(c3cccnc3)=NO2)n1` (stereo not given): the percent response vs DMSO is 104% (inactive).

Consider `Cc1c2cnn(CC(=O)NCc3ccccn3)c(=O)c2c(C)n1Cc1ccc(Cl)cc1`, for which the percent response vs DMSO is 28.5% [may fluoresce violet] (active).

Turning to `Cc1c(NC(=O)c2c([N+](=O)[O-])cnn2C)c(=O)n(-c2ccccc2)n1C`, the percent response vs DMSO is 41.5% [may fluoresce violet] (active).

For `C/C(=N\NS(=O)(=O)c1ccccc1)c1c(O)cc(C)oc1=O`, the percent response vs DMSO is 105% (inactive).

Turning to `Cc1ccc(OCCCCN2CCCCC2)c(Br)c1`, the percent response vs DMSO is 96.8% (inactive).

Regarding `Cc1ccc(OCC(=O)Nc2ccc(N3CCN(C(=O)c4ccco4)CC3)cc2)c(C)c1`, the percent response vs DMSO is 41.5% [may fluoresce violet] (active).

Take `CCc1ccccc1S(=O)(=O)Cc1ccc(C(=O)NCCc2ccccc2)o1`: the percent response vs DMSO is 96.8% (inactive).

Take `Cc1cccc(C(=O)NC(=S)N(C)C2CCCCC2)c1`: the percent response vs DMSO was 96.9% (inactive).

In the case of `O=C(c1cc(S(=O)(=O)N2CCOCC2)ccc1Cl)N1CCOCC1`, the percent response vs DMSO was 112% (inactive).

With `Cc1cc(C)cc(N(CC(=O)NC2CCCC2)C(=O)CCC(=O)Nc2nccs2)c1`, the percent response vs DMSO is 103% (inactive).

For `O=C1COc2ccc(C(=O)COC(=O)CCOc3ccccc3)cc2N1`, the percent response vs DMSO was 97.8% (inactive).

For `C=CC[C@H](CC(=O)N(CCO)Cc1ccccc1)C(=O)N[C@@H](COC(=O)[C@@H](CC=C)Cc1ccc(F)cc1)Cc1ccccc1`, the percent response vs DMSO was 96% (inactive).

With `COc1ccccc1CN1CCN(Cc2cc(OC)c(OC)cc2OC)CC1`, the percent response vs DMSO was 106% (inactive).

Consider `CCOC(=O)C1CCCN(C(=O)CSc2nnc3nc(C)cc(C)n23)C1` (stereo not given), for which the percent response vs DMSO was 93.7% (inactive).

As to `COc1ccc(C(=O)NC(Cc2ccc(OC(=O)c3ccc(OC)cc3)cc2)C(=O)O)cc1` (stereo not given), the percent response vs DMSO was 96.9% (inactive).

For `Cc1ccc(N2CCN(S(=O)(=O)c3ccc(F)cc3)CC2)c(C)c1`, the percent response vs DMSO was 94.2% (inactive).

Regarding `O=C(N/N=C/c1ccc(Cl)c(Cl)c1)c1ccc2nc[nH]c2c1`, the percent response vs DMSO is 99.3% (inactive).

Regarding `CCOc1cc(N2CCOCC2)c(OCC)cc1NC(=O)c1cc(C)nc2ccccc12`, the percent response vs DMSO is 101% (inactive).

Consider `O=C(Cn1[nH]c(=O)c2ccccc2c1=O)Nc1cccc(-c2nnc3n2CCCCC3)c1`, for which the percent response vs DMSO is 17.9% [may fluoresce violet] (active).

In the case of `CCC(c1nnnn1Cc1ccccc1)N(Cc1cc2cc(OC)ccc2[nH]c1=O)CC1CCCO1` (stereo not given), the percent response vs DMSO is 94.8% (inactive).

Consider `COc1cc(SC)ccc1C(=O)NNC(=O)C1COc2ccccc2O1` (stereo not given), for which the percent response vs DMSO is 95% (inactive).

For `COc1ccc(-c2nnn(Cc3nc(N)nc(N4CCCCC4)n3)n2)cc1`, the percent response vs DMSO was 98.7% (inactive).

Take `Cc1c(C#N)c(NC(=O)c2ccccc2)n(Cc2ccccc2)c1C`: the percent response vs DMSO was 92.3% (inactive).

As for `COc1ccc(-n2nnnc2SCc2nc(N)nc(N3CCOCC3)n2)cc1`, the percent response vs DMSO is 48.8% [may fluoresce violet] (active).

On to `COc1cccc(CN2CCNC(=O)C2CC(=O)N(C)CCc2ccccn2)c1` (stereo not given), for which the percent response vs DMSO was 102% (inactive).

Take `CCCC(NC(=O)c1ccco1)c1nc2ccccc2[nH]1` (stereo not given): the percent response vs DMSO is 104% (inactive).

Turning to `Cc1nc2ccccc2c(=O)n1NC(=O)c1ccccc1`, the percent response vs DMSO is 100% (inactive).

`COc1ccc(CN2CCCC(C(=O)c3ccc(Cl)cc3)C2)cc1Cn1cncn1` (stereo not given): the percent response vs DMSO is 105% (inactive).

On to `Nc1nc(SCc2cccc(Br)c2)n[nH]1`, for which the percent response vs DMSO was 99.2% (inactive).

Turning to `O=C(CC(n1cncn1)C(Cl)(Cl)Cl)c1ccc([N+](=O)[O-])cc1` (stereo not given), the percent response vs DMSO is 104% (inactive).

Consider `CCc1ccc(OCC2c3cc(OC)c(OC)cc3CCN2C(C)=O)cc1` (stereo not given), for which the percent response vs DMSO is 42.9% [may fluoresce violet] (active).

`COc1cccc(NC(=O)CSc2nnc(Cc3ccc(OC)c(OC)c3)o2)c1`: the percent response vs DMSO is 97.7% (inactive).

For `COc1ccc(CN2CC(C(=O)NCCN3CCN(c4ccccc4F)CC3)CC2=O)cc1` (stereo not given), the percent response vs DMSO was 99.6% (inactive).

As for `CCCCNC(=O)c1cn(CC)c2cc(N3CCN(C(=O)c4ccco4)CC3)c(F)cc2c1=O`, the percent response vs DMSO is 95.5% (inactive).

Regarding `O=C(Cc1ccccc1)NNS(=O)(=O)c1ccc([N+](=O)[O-])cc1`, the percent response vs DMSO is 97.4% (inactive).

For the molecule `COc1cccc(NC(=O)NCCN2CCCCC2)c1`, the percent response vs DMSO was 96% (inactive).

`Cc1cccc(NC(=O)c2cccc(C(=O)Nc3cccc(C)c3C)n2)c1C`: the percent response vs DMSO is 49.4% [may fluoresce violet] (active).

For `COc1cc(OC)c(C(=O)OCC(=O)N2CC(=O)Nc3ccccc32)cc1OC`, the percent response vs DMSO was 93.3% (inactive).

In the case of `FC(F)(F)Oc1ccc(-c2cn3cccnc3n2)cc1`, the percent response vs DMSO was 30.4% [may fluoresce violet] (active).

Consider `CCCCC(CC)CNC(=O)C(=O)C1C(=O)Nc2ccccc21` (stereo not given), for which the percent response vs DMSO was 96.8% (inactive).
